High-throughput results from PubChem BioAssay.
GPT2 inhibitor – Primary qHTS assay for inhibitors of Glutamate pyruvate transaminase 2 (GPT2); AID 1671188, 2021; Recombinant GPT2, coupled pyruvate oxidase/HRP Amplex Red fluorescence; Alanine aminotransferase 2 (Homo sapiens), Q8TD30; hit rate 0.25% among 100,000; Potency, µM (doses to about 57.7 µM), for the others: at the highest dose activity change, negative = inhibition, hits mostly inhibitors; also: nearly all actives have a fitted effect of over 60% in size
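Recombinant GPT2 (10ng/uL) with 250uM a-KG and 2mM L-alanine, 30 min at room temperature, in HEPES pH 7.5 buffer. Pyruvate detected by pyruvate oxidase/HRP/Amplex Red fluorescence after 30 min in the dark; AOA (50uM) as positive control.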
NPR1 antag – Natriuretic polypeptide receptor (hNpr1) antagonism - Primary qHTS | Atrial natriuretic peptide receptor 1 (Homo sapiens), P16066 | HEK293 hNpr1 GloSensor cGMP, ANP-stimulated luminescence | Potency, µM (highest dose often 46.3 µM), without a hit: top-dose activity change, negative = inhibition, hits mostly inhibitors | hit rate 1.6% among 76,000 | AID 1347048, 2019; calls by dose curve; also: nearly all actives have a fitted effect of over 60% in size
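Compound pre-incubated 30 min at room temperature on GloSensor-loaded HEK293 cells stably carrying hNpr1 and the pGS-40F cGMP biosensor. Stimulation uses hNppA at 0.1 nM final; luminescence is taken at baseline and 20 min post-agonist.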
HEK cytotox – Cytotoxic Profiling in HEK 293 Cell Line of Diverse Libraries Using Quantitative High-Throughput Screening; HEK 293 viability, ATP luminescence (CellTiter-Glo), 48-72 h; hit rate 6.6% among 94,000; AID 1345083, 2018; Potency, µM (top dose mostly 115 µM), inactives show at the top dose activity change, negative = cytotoxicity, usual class: inhibitors; also: nearly all actives have a fitted effect of over 60% in size
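HEK 293 cells at 250 cells/well were exposed to compounds by pintool transfer for 48 or 72 hr at 37 degree Celsius, 5% CO2. Viability was read as ATP-coupled luminescence with CellTiter-Glo after 10 min at room temperature.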
Luciferase inh – Firefly luciferase inhibition profiling of diverse chemical library using quantitative high-throughput screening | Luciferin 4-monooxygenase (Photinus pyralis), P08659 | purified P. pyralis luciferase, luminescence, biochemical | Potency, µM (highest dose often 115 µM), most hits filed as inhibitors | hit rate 2.5% among 76,000 | AID 1347043, 2019; also: nearly all actives have a fitted effect of over 65% in size
Target sequence (P08659 whole entry, looked up): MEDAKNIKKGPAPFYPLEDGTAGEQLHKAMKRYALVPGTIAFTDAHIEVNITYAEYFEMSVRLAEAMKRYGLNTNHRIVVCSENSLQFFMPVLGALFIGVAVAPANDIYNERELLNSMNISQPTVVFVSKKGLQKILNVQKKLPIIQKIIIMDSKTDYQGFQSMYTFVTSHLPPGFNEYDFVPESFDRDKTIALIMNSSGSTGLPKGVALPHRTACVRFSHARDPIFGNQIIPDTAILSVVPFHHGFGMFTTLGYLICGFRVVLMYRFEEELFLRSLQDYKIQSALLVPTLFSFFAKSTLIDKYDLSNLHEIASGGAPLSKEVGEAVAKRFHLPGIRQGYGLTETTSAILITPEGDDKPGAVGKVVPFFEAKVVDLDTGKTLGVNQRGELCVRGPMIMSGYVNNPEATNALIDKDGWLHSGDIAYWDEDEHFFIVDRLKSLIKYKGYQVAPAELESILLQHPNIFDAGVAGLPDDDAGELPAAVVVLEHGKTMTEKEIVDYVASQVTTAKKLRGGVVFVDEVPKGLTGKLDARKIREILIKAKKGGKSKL
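Cell-free enzyme assay, 10nM P. pyralis luciferase, luciferin and ATP each at 10uM. Inhibition profiled over a 6-point titration, read as luminescence.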
NIH3T3 tox – Cytotoxic Profiling in NIH 3T3 Cell Line of Diverse Libraries Using Quantitative High-Throughput Screening; NIH 3T3 viability, CellTiter-Glo ATP luminescence, 48-72 h; Potency, µM (doses to about 96.7 µM), for the others: top-dose activity change, negative = cytotoxicity, usual class: inhibitors; hit rate 4.3% among 94,000; AID 1345082, 2018; also: nearly all actives have a fitted effect of over 55% in size
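NIH 3T3 cells at 400 cells/well received 23 nL of compound by pintool and were incubated 48 or 72 h at 37 °C. Viability was read as ATP-coupled CellTiter-Glo luminescence.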
The depositor's hits bear a star; i = inactive; u = inconclusive; x = no result given; [ ] = remark or other dose. The list is not random: actives were taken first. Their share in the collection is about 10%. Unless noted, calls follow the shape of the dose curve; as a rule, active = well fitted curve in the direction sought with a large enough effect; inconclusive = small, poorly fitted or top-dose-only effect, or another doubt; inactive = no such curve, though single readings can be large; an effect the other way counts as inactive or inconclusive. % is scaled to controls: 0 for no effect and ±100 for the full control effect; potency is read from the fitted curve at half-maximal effect.

SMILES | GPT2 inhibitor | NPR1 antag | HEK cytotox | Luciferase inh | NIH3T3 tox
O=C(NC1CCN(C(=O)N2CC3CC(C2)[C@H]2CCCC(=O)N2C3)CC1)C1CCCCC1 (stereo not given in full) | -15% | 2% | u | i | i
Cc1ccc(NC(=O)N2Cc3[nH]cnc3C[C@H]2c2nc(-c3ccc(C)cc3)no2)cc1 | 2%[88.5 µM] | -23%[70.6 µM] | u | 32µM* | 100µM*
Cc1nc(N)nc(C)c1CC(=O)N1CC[C@@H](NC(=O)c2cccnc2)[C@H](O)C1 | -1% | 4% | i | i | -1%
COCCN1CCNc2cc(Nc3cccc(N(C)C)c3)ncc2C1 | i | -2%[70.6 µM] | u | u | u
CC1=C[C@@H](CN2CCN(c3ncccn3)CC2)[C@H](C(C)C)C[C@H]1Cc1nnc(-c2ccc(N(C)C)cc2)o1 | -19% | -20% | 28µM* | i | u
CC1(C)CC2=C3C=CC4C5(C)CCC(O)C(C)(C)C5CCC4(C)C3(C)CCC2(C)C(O)C1 (stereo not given) | i | x | x | x | x
O=C(NCc1cccs1)c1cc(-c2cccs2)c2cccn2n1 | -3% | x | 50µM* | x | u
CCOc1ccccc1C1NC(=O)N(CC(=O)Nc2c(C)cc(C)cc2C)C2=C1C(=O)OC2 (stereo not given) | -5% | -3% | -16% | i | i
COc1ccc(C(=O)NC[C@@H]2CC[C@H]3C[C@@H]2C3(C)C)cc1 | -7%[88.5 µM] | u | 100µM* | i | u
Cc1ccc(Cl)cc1N1CCN(C(=O)CCn2ccn3nc4c(c3c2=O)CCCC4)CC1 | i | u | u | i | u
O=C(Nc1cc(F)cc(F)c1)c1cnc(-c2ccc(F)cc2)nc1-c1ccncc1 | -4% | u | 22µM* | u | 20µM*
COCCOc1ccc2c(n1)CCN(C(=O)NCCC(C)C)C2 | -6% | 4% | -15% | 14µM* | -20%
CN(Cc1nc(-c2cccnc2)no1)C(=O)CC1COCCN1 (stereo not given) | -11% | 2% | 0% | i | 2%
N#Cc1ccc(COc2ccc(-c3cccc4nc(NC(=O)C5CC5)nn34)cc2)cn1 | -7% | x | x | x | x
CN(Cc1ccc(F)cc1)Cc1ccc(-c2ccccc2)cc1 | -5%[88.5 µM] | 0%[70.6 µM] | 0%[172 µM] | i | -9%[138 µM]
O=C(N[C@H]1CO[C@H]2[C@@H]1OC[C@@H]2n1cc(CC2CCCCC2)nn1)C1CC1 | -8%[88.5 µM] | -15%[70.6 µM] | -27%[172 µM] | i | 32µM*
Cn1nccc1CN1CCCC2(CC(c3cccc(C(F)(F)F)c3)=NO2)C1 (stereo not given) | i | 0% | 45µM* | i | -26%
Cc1cccc(S(=O)(=O)N2CCCN(C)c3ccccc32)c1 | i | -6% | u | i | u
CCN1c2cc(C(=O)Nc3cccc(C)c3)ccc2C(=O)N2CCCCC21 (stereo not given) | i | -2% | 32µM* | i | 35µM*
CC1=C[C@@H](CN2CCN(c3ccccc3)CC2)[C@H](C(C)C)C[C@H]1Cc1nnc(-c2cncn2C)o1 | 2% | 0% | 35µM* | i | u
CCC(CC)NC(=O)C1(CCO)CCN(Cc2ccccc2)C1 (stereo not given) | i | 5% | -20% | i | -15%
COCc1ccc(C(=O)N2CCCC(CCc3cccc(OC)c3)C2)o1 (stereo not given) | i | 1% | 79µM* | i | u
O=C(NCc1ccccc1F)c1ccc2c(c1)CN(Cc1ccc3c(c1)CCO3)CCO2 | i | -15% | 28µM* | i | u
O=C(C[C@@H]1CCNC[C@@H]1Cc1cc(COc2ccccc2)on1)NCc1ccccc1 | 3%[88.5 µM] | -26%[70.6 µM] | 79µM* | i | u
O=C(c1nnc(CN2CCOCC2)n1-c1ccccc1)N1CCC[C@@H]1C(c1ccccc1)c1ccccc1 | 3% | -2% | u | i | u
SMILES | GPT2 inhibitor | NPR1 antag | HEK cytotox | Luciferase inh | NIH3T3 tox
C#CCNC(=O)C1CCCN(Cc2cccc(-c3ccc(F)cc3F)c2)C1 (stereo not given) | 2% | x | 45µM* | x | u
COc1ccc2nc3n(c2c1)[C@@H](CNC(=O)c1ccc(C#N)cc1)COC3 | 3%[88.5 µM] | -4%[70.6 µM] | -11%[172 µM] | i | 89µM*
CN1CC(=O)N(C2CCC2)Cc2c1ncnc2N1CCOCC1 | -18% | x | i | x | i
COc1ccc(CN2Cc3[nH]cnc3C[C@H]2C(=O)NC2CCCCC2)c2ccccc12 | 1%[88.5 µM] | -19%[70.6 µM] | u | i | 63µM*
CC[C@H]1OC(=O)[C@H](C)[C@@H](O[C@H]2C[C@@](C)(OC)[C@@H](O)[C@H](C)O2)[C@H](C)[C@@H](O[C@@H]2O[C@H](C)C[C@H](N(C)C)[C@H]2O)[C@](C)(O)C[C@H](C)C(=NOCOCCOC)[C@H](C)[C@@H](O)[C@]1(C)O | i | x | x | x | x
Cc1ccc(-c2cc3c(=O)n(CCNC(=O)c4cc(Cl)ccc4F)ccn3n2)cc1C | -4% | -1% | 0% | i | 1%
Cc1ccc(C(=O)N2CCC(Cc3nc(-c4cnccn4)no3)CC2)c(C)c1 | -1% | -18% | u | i | -13%
COc1ccc(NC(=O)c2ccc(-c3ncc4cnc(C5=CCOCC5)cn34)cc2)cn1 | i | -16%[70.6 µM] | u | i | 32µM*
COc1ccc(-c2noc([C@@H]3Cc4nc[nH]c4CN3Cc3cccs3)n2)cc1 | -3%[88.5 µM] | -17%[70.6 µM] | u | 71µM* | 89µM*
COCCN1C(=O)CCc2cc(NC(=O)c3ccc(C)cc3C)ccc21 | -15% | 0% | u | 40µM* | u
COc1ccccc1N1CCN(CC[C@@H]2CC[C@H](O)[C@@H](C(=O)NC3CC3)O2)CC1 | 3%[88.5 µM] | 1%[70.6 µM] | -1%[172 µM] | i | 1%[138 µM]
COc1ccc(-c2noc([C@@H]3CCCN3C(=O)c3ccccc3Cl)n2)cc1OC | i | -1% | u | i | -27%
Cc1cc(C(=O)NCc2ccc(F)cc2)c2c(C3CCNCC3)noc2n1 | u | x | -27% | x | -25%
Cc1cn2nc(C(=O)NCc3ccc(F)cc3F)cc2c(N(C)Cc2ccccc2)n1 | -10% | 2% | u | i | 35µM*
CCOc1ccc2c(n1)CCN(C(=O)Nc1cccc(CC)c1)C2 | i | -30% | u | u | u
COc1ccc(NC(=O)c2cccc3c2CCN3C(=O)c2ccc(F)cc2)cc1OC | -7% | -30% | -2% | u | 2%
